Molecules are shown by their SMILES. Active and inactive are the calls of the source. Unless noted, no rule for the calls is given here.

A short description of assay [1]: compounds binding Alexa647 anti-His antibody – biochemical, small-molecule microarray, 635 nm fluorescence, artefact control for SMM control protein annotation, primary screen (AID 1128).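 Also: score merges feature fluorescence with signal-to-noise for each printed compound spot.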 The conditions noted are these: higher = more signal.
The subject of assay [2] is Human papillomavirus type 1a E7 protein (residues 1-88). Nature of the assay: HPV1a E7 small-molecule binders, primary screen, biochemical, small-molecule microarray, residues 1-88, 635 nm (AID 1129). The note with it: small-molecule microarray binding, fluorescence 635 nm; higher = more signal.
Assay [3] addresses Focal adhesion kinase 1 (Homo sapiens) (UniProt Q05397). In words: PTK2 protein binding on printed compound slides – biochemical, small-molecule microarray, 635/667 nm fluorescence, BSA, DTT, primary screen (AID 1130).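 Also: composite of spot emission at 667 nm and signal to noise over triplicate slides.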 The conditions noted are these: 635 nm fluorescence, higher = more signal.
For assay [4], the system named is Fibrinogen (Alexa647-labelled). In words: Alexa647-fibrinogen binding to printed small molecules – biochemical, small-molecule microarray, 635/667 nm fluorescence, artefact control for SMM control-protein annotation, profiling panel (AID 1131).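 Also: z-score merges 667 nm fluorescence with per-spot signal-to-noise over triplicate slides.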 The note with it: fibrinogen-A647 binding fluorescence, higher = more signal.
For assay [5], the target named is Follistatin (Homo sapiens) (UniProt P19883). Nature of the assay: FST protein binding to printed compounds – biochemical, small-molecule microarray, 635/667 nm fluorescence, primary screen (AID 1132). The conditions noted are these: 635 nm fluorescence, higher = more signal.
Chain of Follistatin (Homo sapiens) (P19883 whole entry, looked up): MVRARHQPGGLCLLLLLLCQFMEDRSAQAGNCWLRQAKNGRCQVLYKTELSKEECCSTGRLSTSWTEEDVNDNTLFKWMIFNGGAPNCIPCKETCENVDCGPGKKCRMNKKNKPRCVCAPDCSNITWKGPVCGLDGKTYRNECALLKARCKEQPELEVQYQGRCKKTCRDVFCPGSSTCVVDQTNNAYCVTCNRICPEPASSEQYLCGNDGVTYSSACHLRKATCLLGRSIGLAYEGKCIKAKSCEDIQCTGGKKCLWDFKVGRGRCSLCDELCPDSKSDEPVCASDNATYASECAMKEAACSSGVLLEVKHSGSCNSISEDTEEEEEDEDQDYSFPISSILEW
Assay [6] deals with Fibroblast growth factor 2 (Homo sapiens) (UniProt P09038). In words: basic fibroblast growth factor binding to printed compounds – biochemical, small-molecule microarray, 635/667 nm fluorescence, primary screen (AID 1133). The conditions noted are these: FGF2, fluorescence 635/667, higher = more signal.
Chain of Fibroblast growth factor 2 (Homo sapiens) (P09038 whole entry, looked up): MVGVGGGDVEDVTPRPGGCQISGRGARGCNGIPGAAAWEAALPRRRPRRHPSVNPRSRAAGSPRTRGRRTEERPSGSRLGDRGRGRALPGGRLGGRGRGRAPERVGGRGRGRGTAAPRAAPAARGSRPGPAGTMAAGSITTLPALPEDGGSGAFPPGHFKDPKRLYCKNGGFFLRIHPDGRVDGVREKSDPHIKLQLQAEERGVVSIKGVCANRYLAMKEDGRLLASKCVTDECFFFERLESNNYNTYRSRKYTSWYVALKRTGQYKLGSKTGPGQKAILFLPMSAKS
Assay [7] is described as follows: JC-1 mitochondrial potential readout, lung cancer cells – cell-based, A549, JC-1 fluorescence, basal, 24 h, 100 nL, profiling panel (AID 1138).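 Also: A549 lung adenocarcinoma cells under basal conditions with no added stimulus; test concentration not given here.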 The note with it: higher = more signal.
For assay [8], the system named is Lefty1. In words: Lefty1 protein binding to printed compounds – biochemical, small-molecule microarray, 635/667 nm fluorescence, primary screen (AID 1139). The note with it: fluorescence 635/667, higher = more signal.
In assay [9] the test system is wheat germ agglutinin (Triticum aestivum), Alexa647-labelled. In words: Alexa647-WGA lectin binding to printed small molecules – biochemical, small-molecule microarray, 635/667 nm fluorescence, artefact control for SMM control-protein annotation, profiling panel (AID 1140).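 Also: score merges 667 nm feature emission with signal to noise over triplicate slides.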 The conditions noted are these: WGA-A647 binding, 635 nm fluorescence, higher = more signal.
In assay [10] the target is Luciferin 4-monooxygenase (Photinus pyralis) (UniProt P08659). In words: inhibition of purified Photinus pyralis luciferase – biochemical, luminescence, purified enzyme, 2006 set, primary screen (AID 1141).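 Also: cell-free assay with purified firefly luciferase at 100 ng per well in PBS; test concentration not given here.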 The conditions noted are these: purified firefly luciferase, SteadyGlo luminescence, 30 min; higher = more signal, called active from +8 up or from −8 down.
Chain of Luciferin 4-monooxygenase (Photinus pyralis) (P08659 whole entry, looked up): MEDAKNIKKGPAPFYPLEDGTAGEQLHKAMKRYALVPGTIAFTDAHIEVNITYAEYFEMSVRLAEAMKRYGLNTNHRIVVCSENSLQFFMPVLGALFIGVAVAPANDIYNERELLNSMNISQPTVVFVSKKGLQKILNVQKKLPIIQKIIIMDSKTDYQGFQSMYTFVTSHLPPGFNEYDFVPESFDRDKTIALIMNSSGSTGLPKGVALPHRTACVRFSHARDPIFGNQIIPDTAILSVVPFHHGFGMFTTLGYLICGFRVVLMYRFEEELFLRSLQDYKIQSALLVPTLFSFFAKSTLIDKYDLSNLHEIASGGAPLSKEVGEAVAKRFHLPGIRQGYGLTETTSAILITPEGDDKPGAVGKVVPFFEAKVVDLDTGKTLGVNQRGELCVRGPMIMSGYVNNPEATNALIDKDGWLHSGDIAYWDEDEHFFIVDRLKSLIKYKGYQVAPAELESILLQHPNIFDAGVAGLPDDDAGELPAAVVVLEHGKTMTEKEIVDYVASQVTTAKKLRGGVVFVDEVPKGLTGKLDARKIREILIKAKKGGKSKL
In assay [11] the test system is Wnt5a (protein binding on small-molecule microarray). Nature of the assay: small molecules binding Wnt5a protein – biophysical, small-molecule microarray, 635/667 nm fluorescence, primary screen (AID 1142).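 Also: fluorescence read at 667 nm with signal to noise per printed feature.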 The note with it: 635 nm fluorescence, higher = more signal.
Assay [12] can be described thus: ATP-based viability of Huh7 replicon cells – cell-based, CellTiter-Glo luminescence, basal, 48 h, cytotoxicity control for HCV replication inhibitor project, primary screen (AID 1143).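 Also: Huh7 hepatoma cells carrying a hepatitis C replication reporter with no stimulus; test concentration not given here.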 The note with it: higher = more signal, called active from +8 up or from −8 down. Background: Replicon systems follow genome replication, usually without infectious particles.
Assay [13] in a line: Pseudomonas biofilm growth suppression – PAO1 strain, BacTiter-Glo luminescence, LB-PBS, primary screen (AID 1144). The note with it: P. aeruginosa PAO1 biofilm, 12 h, higher = more signal.
A short description of assay [14]: basal CRE-LacZ reporter activity in PC12 – cell-based, unstimulated, primary screen (AID 1145). The note with it: no forskolin, luminescence, 4.5 h, higher = more signal, called active from +8 up or from −8 down.
A short description of assay [15]: forskolin-driven CRE-LacZ activity in PC12 – cell-based, CRE-LacZ reporter, forskolin-stimulated, primary screen (AID 1146).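 Also: PC12 cells with 6xCRE LacZ reporter stimulated by forskolin 10 µM; beta-galactosidase reporter signal reflecting CREB driven transcription.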 The note with it: luminescence, 4.5 h, higher = more signal, called active from +8 up or from −8 down.
The target in assay [16] is Streptavidin (Streptomyces avidinii) (UniProt P22629). Nature of the assay: compounds binding control protein streptavidin – biophysical, small-molecule microarray, 635/667 nm fluorescence, artefact control for SMM compound annotation, primary screen (AID 1147).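 Also: signal reflects streptavidin binding to arrayed compounds as a control protein.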 The note with it: higher = more signal.
Chain of Streptavidin (Streptomyces avidinii) (P22629 whole entry, looked up): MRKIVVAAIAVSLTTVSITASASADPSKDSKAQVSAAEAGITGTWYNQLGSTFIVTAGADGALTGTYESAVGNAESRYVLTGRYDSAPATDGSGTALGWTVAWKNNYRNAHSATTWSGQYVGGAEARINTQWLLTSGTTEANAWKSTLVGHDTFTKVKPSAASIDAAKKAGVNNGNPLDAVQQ
A short description of assay [17]: probe aInhba binding on compound microarray – biochemical, small-molecule microarray, 635/667 nm fluorescence, primary screen (AID 1148).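 Also: score merges 667nm spot fluorescence with signal-to-noise for antibody binding to printed compounds.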 The note with it: higher = more signal.
The target in assay [18] is Torsin-1A (Homo sapiens) (UniProt O14656). In words: TOR1A wild-type binding on microarray – cell lysate, small-molecule microarray, lysate, 635/667 nm, primary screen (AID 1149). The conditions noted are these: COS7 hTOR1A-WT lysate, 635 nm fluorescence, higher = more signal.
Chain of Torsin-1A (Homo sapiens) (O14656 whole entry, looked up): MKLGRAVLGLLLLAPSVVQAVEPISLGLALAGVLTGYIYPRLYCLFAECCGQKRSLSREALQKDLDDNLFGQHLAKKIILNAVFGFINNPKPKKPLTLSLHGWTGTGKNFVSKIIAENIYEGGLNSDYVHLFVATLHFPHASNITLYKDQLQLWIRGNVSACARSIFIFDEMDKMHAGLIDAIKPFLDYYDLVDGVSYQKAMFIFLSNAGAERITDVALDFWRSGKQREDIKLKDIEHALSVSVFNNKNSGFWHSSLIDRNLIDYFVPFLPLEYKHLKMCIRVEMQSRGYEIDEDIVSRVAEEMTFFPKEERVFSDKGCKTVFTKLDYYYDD
Assay [19] shares this target. Nature of the assay: torsin A mutant lysate binding on microarrays – cell lysate, small-molecule microarray, COS7 lysate, 635/667 nm fluorescence, primary screen (AID 1150).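 Also: score pools 667 nm emission and signal to noise measuring lysate protein binding.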 The note with it: COS7 hTOR1A mutant lysate, 635 nm fluorescence, higher = more signal.
In assay [20] the test system is Sonic hedgehog protein (Shh). In words: Sonic hedgehog microarray binding compounds – biochemical, small-molecule microarray, 635/667 nm fluorescence, primary screen (AID 1151).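 Also: Shh protein binding to compounds spotted on small-molecule microarray slides; score combines spot fluorescence intensity with signal-to-noise across triplicate slides.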 The note with it: 635 nm fluorescence, higher = more signal.

Chain of Focal adhesion kinase 1 (Homo sapiens) (Q05397 whole entry, looked up): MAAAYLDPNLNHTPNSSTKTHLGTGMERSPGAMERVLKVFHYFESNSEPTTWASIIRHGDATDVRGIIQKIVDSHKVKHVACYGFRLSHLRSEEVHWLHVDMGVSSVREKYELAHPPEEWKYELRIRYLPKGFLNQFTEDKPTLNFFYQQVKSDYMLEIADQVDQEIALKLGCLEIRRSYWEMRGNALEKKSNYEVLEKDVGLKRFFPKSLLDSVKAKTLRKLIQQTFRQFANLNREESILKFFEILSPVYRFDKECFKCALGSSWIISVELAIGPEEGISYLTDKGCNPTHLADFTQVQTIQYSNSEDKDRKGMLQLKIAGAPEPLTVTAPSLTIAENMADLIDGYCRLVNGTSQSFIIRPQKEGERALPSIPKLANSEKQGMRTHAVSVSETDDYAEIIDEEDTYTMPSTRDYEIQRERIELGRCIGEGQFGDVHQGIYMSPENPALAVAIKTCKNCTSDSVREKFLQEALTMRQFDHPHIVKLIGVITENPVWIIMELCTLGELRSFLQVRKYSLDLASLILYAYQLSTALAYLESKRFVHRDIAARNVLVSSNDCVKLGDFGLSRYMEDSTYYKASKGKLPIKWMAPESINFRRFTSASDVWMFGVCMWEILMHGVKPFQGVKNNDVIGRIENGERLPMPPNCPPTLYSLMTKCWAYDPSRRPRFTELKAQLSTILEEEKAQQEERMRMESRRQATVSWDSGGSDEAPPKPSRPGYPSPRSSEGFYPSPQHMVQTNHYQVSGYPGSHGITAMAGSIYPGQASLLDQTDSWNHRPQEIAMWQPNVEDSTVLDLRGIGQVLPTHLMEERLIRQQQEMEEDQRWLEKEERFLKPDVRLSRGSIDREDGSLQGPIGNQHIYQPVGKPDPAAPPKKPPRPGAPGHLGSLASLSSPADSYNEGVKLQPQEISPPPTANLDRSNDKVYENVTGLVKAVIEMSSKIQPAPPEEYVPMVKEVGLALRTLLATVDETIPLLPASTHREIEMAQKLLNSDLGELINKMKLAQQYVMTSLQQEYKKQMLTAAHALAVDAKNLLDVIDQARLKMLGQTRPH

In the case of `COC(=O)[C@@]1(Cc2ccc(OC)cc2)[C@H]2c3cc(C(=O)N4CCCC4)n(Cc4cc(F)cc5c4OCOC5)c3C[C@H]2CN1C(=O)c1ccccc1`, the composite z-score in [1] is -0.642; in assay [2], 1.2; in assay [3] it was 0.993; in assay [4], -0.18; in assay [5], 0.0448; in assay [6], -0.873. The composite z-score in assay [8] was -0.394; in [9], 0.0908; in assay [11], 0.605; in assay [16], 0.699; in [17], 0.423; in assay [18] it was 0.442. In addition, the composite z-score in assay [19] is 0.996; in assay [20] it was -0.673. Besides, the z-score in assay [7] was 0.64; in assay [10], 0.0222 (inactive); in assay [12], -2.5 (inactive); in assay [13], 0.437 (inactive); in assay [14], 2.68 (inactive); in [15], 66.7 (active).
In the case of `CC(C)N1C(=O)c2ccccc2[C@@H](C(=O)NCCCN(C)C)[C@@H]1c1ccc(CO)cc1`, the composite z-score was 0.0674 in assay [1]; -0.163 in assay [2]; 1.13 in [3]; -0.305 in [4]; -0.631 in assay [5]; -0.521 in [6]. In addition, the composite z-score was -1.12 in assay [8]; 0.705 in assay [9]; -0.0882 in assay [11]; -0.418 in assay [16]; 0.0633 in assay [17]; -0.0795 in assay [18]. Further, the values for the composite z-score in assay [19] and in assay [20] were -0.0729 and -0.589, respectively. Moreover, the z-score in [7] was -0.864; in [10] it was 0.571 (inactive); in assay [12], -0.921 (inactive); in assay [13] it was -0.282 (inactive); in assay [14], -0.116 (inactive); in assay [15] it was -0.0135 (inactive).
For `COc1ccc(C#Cc2ccc3c(c2)[C@]2(C(=O)N3)[C@H](c3ccc(O)cc3)N3[C@H](c4ccccc4)[C@H](c4ccccc4)OC(=O)[C@H]3[C@@H]2C(=O)NC[C@H](O)c2ccccc2)cc1`, the composite z-score in [1] is 1.35; in assay [2], 1.21; in assay [3] it was 0.32; in [4], 0.556; in assay [5], 1.03; in [6] it was 0.487. In addition, the composite z-score was 0.751 in assay [8]; 1.01 in assay [9]; 0.365 in assay [11]; 0.153 in [16]; -0.0606 in assay [17]; 0.215 in assay [18]. The values for the composite z-score in [19] and in assay [20] were 0.488 and 1.05, respectively. For the same molecule, the z-score is -1.26 in assay [7]; -0.835 (inactive) in assay [10]; -3.5 (inactive) in [12]; -0.654 (inactive) in [13]; -0.0246 (inactive) in assay [14]; -1.12 (inactive) in assay [15].
With `COC(=O)c1ccc(C(O)C2C=CC3C(=O)N(C)C(=O)C3N2NC(=O)OC(C)(C)C)o1` (stereo not given), the composite z-score in assay [1] was 0.882; in assay [2] it was 1.06; in [3], 0.329; in assay [4] it was 0.63; in [5], 0.419; in [6], 0.624. Further, the composite z-score was 0.0239 in assay [8]; 0.436 in assay [9]; 0.565 in [11]; 0.367 in [16]; -0.128 in [17]; 0.649 in [18]. Also, the composite z-score in assay [19] was 1.5; in [20] it was 0.112. Also, the z-score in assay [7] was -0.414; in assay [10], -0.965 (inactive); in assay [12], 0.534 (inactive); in assay [13], 0.212 (inactive); in [14], 1 (inactive); in assay [15], 0.323 (inactive).
For `[N-]=[N+]=NCc1ccccc1C[C@]1(C(=O)O)N=C(c2ccc(OCCCO)cc2)O[C@H]1c1ccccc1CN=[N+]=[N-]`, the composite z-score worked out at 1.25 in assay [1]; 1.03 in [2]; 0.378 in assay [3]; 1.02 in [4]; 0.879 in assay [5]; 0.157 in assay [6]. Also, the composite z-score is -0.8 in [8]; 1.08 in assay [9]; -0.0602 in assay [11]; 1.66 in [16]; 0.0342 in assay [17]; 0.171 in [18]. For the same molecule, the composite z-score in assay [19] is 0.48; in assay [20], -0.0214. The z-score is 0.0653 in assay [7]; -1.49 (inactive) in assay [10]; -1.42 (inactive) in assay [12]; -0.046 (inactive) in assay [13]; 2.87 (inactive) in assay [14]; 2.69 (inactive) in [15].

(Values after PubChem BioAssay.)
